TDP1 cell noCPT: qHTS for Inhibitors of human tyrosyl-DNA phosphodiesterase 1 (TDP1): qHTS in cells in absence of CPT; DT40 Tdp1-/- hTDP1 cells, no CPT, ATP luminescence, 48 h; Potency, µM (titrated, usually from 46.2 µM), for inactives: at the top dose activity change, negative = growth inhibition, hits mostly inhibitors; 15% of 420,000 active; further: nearly all actives have a fitted effect of over 55% in size
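No-CPT arm: Tdp1-/-;hTDP1 DT40 cells (400/well) plus compounds, incubated ≥48 hr at 37 °C. Readout CellTiter-Glo luminescence.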
DT40 TDP1 CPT: growth inhibition of DT40 Tdp1-/-;hTDP1 cells with camptothecin (screen for TDP1 inhibitors). chicken DT40 Tdp1-/-;hTDP1 cells + 20 nM CPT, ATP luminescence, 48 h. Potency, µM (highest dose often 46.2 µM), for the others: top-dose activity change, negative = growth inhibition, actives largely listed as inhibitors. 12% of 420,000 active; further: nearly all actives have a fitted effect of over 55% in size
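Cell growth measured by CellTiter-Glo luminescence after a minimum 48 h, 37 C compound exposure with 20 nM CPT in Tdp1-knockout DT40 cells stably expressing hTDP1, seeded 400/well; qHTS titration format.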
VDR inhibitor: inhibitors of human vitamin D receptor | Potency, µM, inactives show max response, negative = inhibition, hits mostly inhibitors | 0.93% of 400,000 active | AID 504847 | P11473 | VDR-SRC2-3 peptide fluorescence polarization, 2 h
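Two reagent solutions held at 4 deg C in the dark were dispensed, compounds pinned at 23 nl, and the mixture incubated 2 h at room temperature. Read-out: fluorescence polarization of VDR–SRC2-3 peptide binding.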
TDP1 inh: TDP1 (human) enzyme inhibition | Q9NUW8 | recombinant TDP1, AlphaScreen DNA substrate cleavage | Potency, µM (doses to about 130 µM), for the others: top-dose activity change, negative = inhibition, usual class: inhibitors | 0.28% of 350,000 active | AID 485290; further: nearly all actives have a fitted effect of over 40% in size
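Recombinant human Tdp1 (E. coli-expressed, 1 nM final) preincubated with compounds 15 min at room temperature, then 5'-biotin/3'-phosphotyrosine-FITC DNA substrate (15 nM final) added for 5 min. AlphaScreen beads (10 ug/ml final) added 10 min; cleavage lowers signal.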
GCN5L2 inh: GCN5L2 (KAT2A) acetyltransferase inhibition; Q92830; GCN5L2 HAT assay, ThioGlo1 CoA-SH fluorescence; Potency, µM (series often up to 58.9 µM), for inactives: at the top dose activity change, negative = inhibition, hits mostly inhibitors; 0.21% of 390,000 active
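Preincubate 20nM GCN5L2 with compound 15 min, RT → add 50uM ThioGlo1 + 75uM H3(1-25) + 70uM acetyl-CoA → read fluorescence 0 and 20 min. Primary qHTS; fluorescent artifacts likely.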
PLK1 PBD block: blocks phosphopeptide binding to human PLK1 polo-box domain; Plk1 PBD binding of FITC phosphopeptide, fluorescence polarization; Potency, µM, inactives show max response, negative = inhibition, most hits filed as inhibitors; 2.8% of 360,000 active; AID 720504; further: series mostly up to about 57 µM; nearly all actives have a fitted effect of over 65% in size
Numbers without * were called inactive; [ ] = dose if it differs, or a comment. Sampled rows, rich in hits. Any-hit rate of the full collection: about 18%. The call rests on the fitted dose curve; in most records, active means well fitted curve in the direction sought with a large enough effect; inconclusive means small, poorly fitted or top-dose-only effect, or another doubt; inactive means no such curve, though single readings can be large; an effect the other way counts as inactive or inconclusive. On the % scale 0 is the no-effect control and ±100 the full control effect; potency means the concentration at half of the fitted maximal effect.

Screening CCN1C(=O)[C@H]2[C@@H](c3ccc(C(F)(F)F)cc3)N[C@]3(CCCN(Cc4cccn4C)C3=O)[C@H]2C1=O returned TDP1 cell noCPT inconclusive, DT40 TDP1 CPT inconclusive and PLK1 PBD block -2%.
CC(C)NC(=O)Nc1ccc2c(c1)C(=O)N([C@@H](C)CO)C[C@H](C)[C@H](CN(C)S(=O)(=O)c1ccccc1)OCCCC[C@H](C)O2 was read as TDP1 cell noCPT 12µM*, DT40 TDP1 CPT 18µM* and PLK1 PBD block -3%.
Screening CCCCCc1ccc(OCCCC[n+]2ccccc2)c(CCCCC)c1 returned TDP1 cell noCPT 2.6µM*, DT40 TDP1 CPT 2.6µM*, VDR inhibitor 18%, TDP1 inh 6%, GCN5L2 inh -5% and PLK1 PBD block -9%.
Nc1ccc(C(=O)O)cc1S(=O)(=O)O was read as TDP1 cell noCPT 5.8µM*, DT40 TDP1 CPT inconclusive, VDR inhibitor -3%, TDP1 inh 0%, GCN5L2 inh -6% and PLK1 PBD block -2%.
`Cc1ccc(CNC(=O)C(=O)NCC2OCCCN2S(=O)(=O)c2ccc(F)cc2)cc1` (stereo not drawn) gave TDP1 cell noCPT -23%, DT40 TDP1 CPT -18%, VDR inhibitor 0%, TDP1 inh 2%, GCN5L2 inh -8% and PLK1 PBD block -4%.
`O=C(c1ccncc1)N1CCC2(CCCN(Cc3ccncc3)C2)CC1` gave TDP1 cell noCPT -12%, DT40 TDP1 CPT 4%, VDR inhibitor 0% and GCN5L2 inh 13%.
NC(=O)c1ccc(-c2nc(-c3ccc4c(c3)OCO4)c(-c3ccccn3)[nH]2)cc1 was read as TDP1 cell noCPT 19µM*, DT40 TDP1 CPT 21µM*, VDR inhibitor 4%, TDP1 inh 22% and GCN5L2 inh inconclusive.
Screening CCN(C(=O)COC(=O)/C(C#N)=C/c1ccc(OC)cc1)C1CCS(=O)(=O)C1 (stereo not drawn) returned TDP1 cell noCPT -10%, DT40 TDP1 CPT -12%, VDR inhibitor 7%, GCN5L2 inh -1% and PLK1 PBD block -10%.
Cc1nn(CC(=O)NCc2ccco2)c(=O)c2cc3ccccc3n12 was read as TDP1 cell noCPT -9%, DT40 TDP1 CPT 3%, VDR inhibitor 18%, TDP1 inh 0% and GCN5L2 inh -3%.
Screening Nc1nc(NCc2ccc(Cl)c(Cl)c2)c2[nH]cnc2n1 returned TDP1 cell noCPT 13µM*, DT40 TDP1 CPT inconclusive, VDR inhibitor -7% and TDP1 inh 2%.
COc1ccccc1NC(=O)C1=C(C)Nc2nc(SCc3ccccc3)nn2C1c1cccs1 (stereo not drawn) was read as TDP1 cell noCPT 15µM*, DT40 TDP1 CPT -101%, VDR inhibitor -25%, TDP1 inh 6% and GCN5L2 inh 14%.
For O=C(N/N=C/c1ccccc1[N+](=O)[O-])c1ccc(COc2ccccc2-c2ccccc2)cc1 the results were TDP1 cell noCPT 12µM*, DT40 TDP1 CPT 12µM*, VDR inhibitor -11%, TDP1 inh 1%, GCN5L2 inh -4% and PLK1 PBD block -1%.
`COc1cccc(C2C(C(=O)Nc3ccccc3)=C(C)Nc3nc(-c4ccccc4)nn32)c1` (stereo not drawn) gave TDP1 cell noCPT inconclusive, DT40 TDP1 CPT inconclusive, VDR inhibitor -16%, TDP1 inh -3% and GCN5L2 inh -9%.
`COc1ccc(Cn2c(-c3ccco3)nc3oc4ccccc4c(=O)c3c2=O)cc1` gave TDP1 cell noCPT -13%, DT40 TDP1 CPT -12%, VDR inhibitor 2%, TDP1 inh 3%, GCN5L2 inh -3% and PLK1 PBD block -15%.
`COc1ccc(CCN2CCC(CNC(=O)c3cnn(-c4cccc(Cl)c4)c3C3CCN(C(=O)OC(C)(C)C)CC3)CC2)cc1` gave TDP1 cell noCPT 8.2µM*, DT40 TDP1 CPT 8.2µM*, VDR inhibitor 5%, TDP1 inh 2% and GCN5L2 inh -1%.
For Cc1ccc(-c2noc(-c3cccnc3NCc3ccco3)n2)cc1 the results were TDP1 cell noCPT inconclusive, DT40 TDP1 CPT -21%, VDR inhibitor 24%, TDP1 inh 6% and GCN5L2 inh -4%.
Screening COCCNC(=O)c1ccc(N2CC3CC(C2)c2cccc(=O)n2C3)c(NC(=O)c2ccc(C(C)(C)C)cc2)c1 (stereo not drawn) returned TDP1 cell noCPT inconclusive, DT40 TDP1 CPT -24% and PLK1 PBD block 0%.
O=C1[C@H]2[C@@H](c3ccc(C(F)(F)F)cc3)N[C@]3(CCCN(CC4CCCCC4)C3=O)[C@H]2C(=O)N1Cc1ccccc1 was read as TDP1 cell noCPT 23µM*, DT40 TDP1 CPT 23µM* and PLK1 PBD block -8%.
`CC(=O)NCCOc1nc(N2CCCCC2)nc(N2CCCCC2)n1` gave TDP1 cell noCPT 15µM*, DT40 TDP1 CPT -25%, VDR inhibitor -11%, TDP1 inh 3%, GCN5L2 inh inconclusive and PLK1 PBD block -10%.
`COC(=O)[C@@]12C[C@@H](CC(=O)N3CCCCC3)C(=O)N(Cc3ccccc3)C1=CCC(C)(C)C2` gave TDP1 cell noCPT 18µM*, DT40 TDP1 CPT inconclusive and PLK1 PBD block 2%.
Screening COCCn1c(SCC(=O)NC(=O)Cc2ccccc2)nc2ccccc2c1=O returned TDP1 cell noCPT -2%, DT40 TDP1 CPT 2%, VDR inhibitor -16%, TDP1 inh 1%[56.1 µM], GCN5L2 inh 0% and PLK1 PBD block -8%.
CC(C)(C)OC(=O)N(Cc1ccccc1)Cc1ccccc1OCc1cccc(NC(=O)C2CC2)c1 was read as TDP1 cell noCPT inconclusive, DT40 TDP1 CPT inconclusive, VDR inhibitor 17% and PLK1 PBD block -3%.
